# Source: PubChem BioAssay
# mHTT-CaM PPI inh – mutant huntingtin-calmodulin interaction inhibitors – biochemical, AlphaScreen, primary screen; 190,000 compounds, 3.6% hits; AlphaScreen His-mHTT/GST-CaM binding, luminescence; inhibition, % at 15 µM;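 also: 0% = both proteins with DMSO and 100% = one protein alone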
# Target sequence (P42858 whole entry, looked up, stated change not applied): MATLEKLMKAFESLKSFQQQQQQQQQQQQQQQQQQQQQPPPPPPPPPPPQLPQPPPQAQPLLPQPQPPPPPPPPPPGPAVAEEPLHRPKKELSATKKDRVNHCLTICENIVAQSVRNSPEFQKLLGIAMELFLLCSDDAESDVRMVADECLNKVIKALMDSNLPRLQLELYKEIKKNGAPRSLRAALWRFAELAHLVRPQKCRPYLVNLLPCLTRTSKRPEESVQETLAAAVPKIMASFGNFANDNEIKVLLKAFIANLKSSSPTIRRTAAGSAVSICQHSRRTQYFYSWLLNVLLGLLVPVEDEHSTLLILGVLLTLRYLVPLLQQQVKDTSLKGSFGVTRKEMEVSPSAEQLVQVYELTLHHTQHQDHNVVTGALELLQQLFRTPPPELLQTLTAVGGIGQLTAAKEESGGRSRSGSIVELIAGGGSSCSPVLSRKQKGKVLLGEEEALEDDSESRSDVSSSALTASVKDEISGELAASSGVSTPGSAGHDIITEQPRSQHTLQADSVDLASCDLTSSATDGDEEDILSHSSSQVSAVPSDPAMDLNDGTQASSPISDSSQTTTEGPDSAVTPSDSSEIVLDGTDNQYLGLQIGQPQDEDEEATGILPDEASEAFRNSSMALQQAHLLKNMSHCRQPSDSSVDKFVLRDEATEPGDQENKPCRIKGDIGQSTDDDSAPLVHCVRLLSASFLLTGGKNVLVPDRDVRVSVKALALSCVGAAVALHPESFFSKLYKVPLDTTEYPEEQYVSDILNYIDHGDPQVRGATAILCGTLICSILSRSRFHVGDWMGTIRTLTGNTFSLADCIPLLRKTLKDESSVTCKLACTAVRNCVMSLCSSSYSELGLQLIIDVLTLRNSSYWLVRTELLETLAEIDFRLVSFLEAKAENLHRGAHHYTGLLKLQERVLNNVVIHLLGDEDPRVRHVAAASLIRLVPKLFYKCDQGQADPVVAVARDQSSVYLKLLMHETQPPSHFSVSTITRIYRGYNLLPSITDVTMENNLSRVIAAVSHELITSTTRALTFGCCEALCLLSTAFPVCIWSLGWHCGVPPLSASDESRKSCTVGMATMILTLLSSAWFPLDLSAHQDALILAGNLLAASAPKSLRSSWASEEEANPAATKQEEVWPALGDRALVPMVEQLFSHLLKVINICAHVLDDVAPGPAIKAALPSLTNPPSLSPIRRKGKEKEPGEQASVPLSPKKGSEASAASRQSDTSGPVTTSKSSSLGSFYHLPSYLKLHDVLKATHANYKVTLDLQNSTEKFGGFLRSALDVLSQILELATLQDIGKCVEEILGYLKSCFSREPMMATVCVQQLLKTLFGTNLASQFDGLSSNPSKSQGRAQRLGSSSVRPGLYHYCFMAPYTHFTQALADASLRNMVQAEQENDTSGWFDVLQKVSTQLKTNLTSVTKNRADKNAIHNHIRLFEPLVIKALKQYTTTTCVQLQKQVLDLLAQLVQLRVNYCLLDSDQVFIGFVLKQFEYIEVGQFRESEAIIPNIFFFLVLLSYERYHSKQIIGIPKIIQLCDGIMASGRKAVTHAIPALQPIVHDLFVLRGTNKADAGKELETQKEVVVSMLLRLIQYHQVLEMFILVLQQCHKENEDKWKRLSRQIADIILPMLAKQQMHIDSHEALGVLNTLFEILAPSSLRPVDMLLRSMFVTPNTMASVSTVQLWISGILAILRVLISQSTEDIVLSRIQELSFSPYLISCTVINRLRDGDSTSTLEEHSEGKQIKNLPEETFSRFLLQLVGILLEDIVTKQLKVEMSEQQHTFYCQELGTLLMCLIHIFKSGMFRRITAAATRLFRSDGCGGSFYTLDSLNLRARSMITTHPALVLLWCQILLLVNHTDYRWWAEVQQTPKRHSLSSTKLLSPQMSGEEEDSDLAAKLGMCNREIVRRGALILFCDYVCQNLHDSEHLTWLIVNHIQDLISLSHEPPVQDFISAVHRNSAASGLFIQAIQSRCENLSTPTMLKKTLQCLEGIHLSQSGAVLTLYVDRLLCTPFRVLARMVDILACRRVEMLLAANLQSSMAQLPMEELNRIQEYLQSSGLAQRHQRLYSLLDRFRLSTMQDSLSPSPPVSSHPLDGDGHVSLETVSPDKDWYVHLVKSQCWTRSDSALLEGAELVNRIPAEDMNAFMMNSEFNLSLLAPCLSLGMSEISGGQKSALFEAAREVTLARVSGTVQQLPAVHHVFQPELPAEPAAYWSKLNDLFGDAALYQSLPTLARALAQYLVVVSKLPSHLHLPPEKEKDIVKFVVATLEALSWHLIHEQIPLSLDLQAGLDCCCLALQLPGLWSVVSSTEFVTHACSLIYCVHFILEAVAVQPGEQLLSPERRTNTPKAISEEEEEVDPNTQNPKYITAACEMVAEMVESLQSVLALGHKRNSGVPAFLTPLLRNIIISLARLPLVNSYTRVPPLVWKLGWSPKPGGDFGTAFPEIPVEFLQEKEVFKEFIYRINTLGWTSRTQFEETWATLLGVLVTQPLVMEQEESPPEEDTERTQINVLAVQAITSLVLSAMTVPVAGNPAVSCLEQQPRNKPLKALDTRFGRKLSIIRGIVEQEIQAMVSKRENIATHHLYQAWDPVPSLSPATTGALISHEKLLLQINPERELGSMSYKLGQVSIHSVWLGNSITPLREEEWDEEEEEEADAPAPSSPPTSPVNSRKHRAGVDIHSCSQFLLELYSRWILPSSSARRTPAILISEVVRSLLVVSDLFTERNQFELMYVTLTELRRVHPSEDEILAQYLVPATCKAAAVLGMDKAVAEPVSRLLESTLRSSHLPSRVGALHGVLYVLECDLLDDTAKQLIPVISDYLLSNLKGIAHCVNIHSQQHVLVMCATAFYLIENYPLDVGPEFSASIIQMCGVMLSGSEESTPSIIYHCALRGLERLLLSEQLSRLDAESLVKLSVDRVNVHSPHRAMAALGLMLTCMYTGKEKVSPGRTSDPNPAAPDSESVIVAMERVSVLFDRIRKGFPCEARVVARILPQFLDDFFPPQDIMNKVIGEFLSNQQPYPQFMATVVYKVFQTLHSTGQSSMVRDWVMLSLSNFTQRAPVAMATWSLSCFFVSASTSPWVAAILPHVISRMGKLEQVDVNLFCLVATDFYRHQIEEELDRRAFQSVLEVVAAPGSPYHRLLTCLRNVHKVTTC
# Pf apPOL inh – Pf-apPOL inhibitors, biochemical, fluorescence; Plasmodium falciparum apicoplast DNA polymerase (apPOL); Recombinant Pf-apPOL, molecular beacon fluorescence, 1.5 h; inhibition, % at 10 µM; 210,000 compounds, 0.25% hits
# Numbers without * were called inactive; i = inactive; nt = not tested or not shown. Many of the other results were omitted from the sample, so hits are more common in it than they were. Rule as the data show it: active = inhibition above about 50%; inactive = the rest.
SMILES,mHTT-CaM PPI inh,Pf apPOL inh
O=C(c1ccc(Cl)cc1Cl)N1CCN(c2ncccn2)CC1,-4,-1
COc1ccc(NC(=O)CSc2nc(N)nc(SC)c2C#N)cc1,7,-2
CCN(CC)CCNC(=O)COc1ccc(OC)cc1,-1,3
Cc1ccc(-c2ccc(N)cc2)o1,55*,-1
CCn1cc(CN2CCC(C(=O)NCc3ccc(OC)cc3)CC2)c2cc(OC)ccc21,20,1
O=C1CC(=C2C(=O)c3ccccc3C2=O)c2ccccc21,86*,nt
O=C(Nc1c2c(nn1-c1ccc([N+](=O)[O-])cc1)CSC2)c1ccc(Br)cc1,33,24
CN(C)c1ccc(CNc2ccc(-c3nc(-c4ccccc4)no3)cn2)cc1,-5,0
Cc1cc(=O)n(CC(=O)Nc2cccc(C)n2)cn1,-18,-4
CCOc1ccccc1C(=O)N1CCC(CCOC)CC1,-4,67*
COc1ccc(OC)c(NC(=O)Cc2ccc(OC)c(OC)c2)c1,10,86*
O=[N+]([O-])c1ccc(OC2=C(c3ccccc3)N3CCN=C3S2)cc1,33,-2
CCCCC(=O)NC(c1cccs1)c1cc(Cl)c2cccnc2c1O (centres undefined),28,-4
COc1ccccc1NC(=O)c1c(NC(=O)c2ccco2)sc2c1CCCC2,-2,1
CCCC(=O)N1CCC2(CC1)NC(=O)c1cc(C)ccc1N2,-4,-4
N#C/C(=C/c1ccc2c(c1)OCO2)c1ccc(Cl)cc1Cl,-10,nt
CC(C)CN1CCN(C(=O)c2cn3ccnc(-c4ccccc4)c3n2)CC1,10,-1
NC(=O)c1ccc(NC(=O)c2ccsc2)cc1,-7,-7
O=C(Cn1ncccc1=O)NCCOc1ccc(-c2ccc(F)cc2)nn1,-1,8
CC1CCN(S(=O)(=O)c2ccc(NC(=O)c3cccc([N+](=O)[O-])c3)cc2)CC1,20,-4
COc1ccc(CC(=O)Nc2ccc(Nc3ccccc3)cc2)cc1OC,62*,-7
Cc1ccc(CNC(=O)C2CCc3sc(C(=O)N4CCOCC4)cc3C2)cc1C (centres undefined),-1,-4
COc1ccc2cccc(NC(=O)c3ccco3)c2n1,12,-7
Cc1cc(C(=O)Nc2ccccc2)c(C)o1,5,-9
CS(=O)(=O)N(Cc1ccc(C(=O)Nc2ccc(F)cc2)cc1)c1ccccc1,-5,50*
SMILES,mHTT-CaM PPI inh,Pf apPOL inh
COc1cc([N+](=O)[O-])cc2c1OC1(C=C2)N(C)c2ccccc2C1(C)C (centres undefined),71*,-14
COc1cc(CNc2cc(OC)c(OC)c(OC)c2)c([N+](=O)[O-])cc1OC,41,2
Cc1cc(Cl)cc2c3c([nH]c12)CCC(NC(=O)CC1CC1)C3 (centres undefined),90*,1
Cc1ccc(C(=O)Nc2cccc(O)c2)cc1,2,-1
CC1CCN(C(=O)C2c3ccccc3CCN2CC(=O)Nc2cc(F)ccc2Cl)CC1 (centres undefined),4,10
N#Cc1c(-c2ccco2)cc(-c2cccs2)[nH]c1=O,nt,83*
Cc1nnc(SCC(=O)NC(=O)CSc2nnc(C)s2)s1,-9,nt
Nc1cc(Br)cc2cccnc12,-5,6
CC1=NN(c2ccccc2)C(=O)/C1=C/c1ccc(-c2cccc(C(=O)O)c2)o1,76*,-12
Cn1cc(S(=O)(=O)Nc2ccc(F)cc2Cl)c2cccnc21,69*,93*
COc1cc(/C=C(\C#N)c2nc3ccc(C)cc3[nH]2)cc(OC)c1O,58*,-4
COc1ccc(S(=O)(=O)N(CC(=O)NC2CCCCC2O)c2ccc(C)cc2)cc1OC (centres undefined),9,1
CN1c2cc(C(=O)N3CCc4ccccc4C3)ccc2C(=O)N2CCCCC21 (centres undefined),93*,-4
Cc1ccc(-c2nc(C3CCN(S(=O)(=O)c4ccccc4)CC3)no2)cc1,-2,-6
Cc1cccnc1NC(=O)C(C)Oc1cccc(Cl)c1 (centres undefined),0,5
COc1ccc([C@H]2C=C3CNS(=O)(=O)[C@H]3C[C@H]2OC(=O)c2cccs2)cc1,12,-7
C[C@@H]1CCC(=O)N(CC[C@H](Sc2ccccc2)c2ccccc2)CC1,46,-3
Cc1c(Cc2ccccc2)sc(N)c1C(N)=O,75*,-6
O=c1c(=O)n(-c2ccc3c(c2)OCCO3)ccn1Cc1cccc(Cl)c1,-3,4
CCNC(=O)C1Cc2ccccc2N2CCN(c3ccccc3OC)CC12 (centres undefined),9,1
Cc1ccc(NC(=O)C2c3ccccc3C(=O)N(C)C2c2c[nH]c3ccccc23)c(Cl)c1 (centres undefined),87*,-6
Cc1ccnc(Nc2nc(-c3ccncc3)cs2)c1,28,3
NNC(=O)c1cc(/C=C/c2ccc([N+](=O)[O-])cc2)nc2ccc(Br)cc12,18,-6
CCCCN(C)C(=O)c1cccc(C2CCCN(C(=O)NC(C)C)C2)c1 (centres undefined),8,-11
COC(=O)C12CC3CC(CC(NC(=O)c4ccc5nc[nH]c5c4)(C3)C1)C2,3,8
SMILES,mHTT-CaM PPI inh,Pf apPOL inh
c1cc(-c2n[nH]c(C3CCCN(Cc4ccc5cc[nH]c5c4)C3)n2)ccn1 (centres undefined),53*,3
CC(C)C1C(=O)N(Cc2cn(CCC3OCCCO3)nn2)CCS(=O)(=O)N1Cc1ccc(-c2cccc(N(C)C)c2)cc1 (centres undefined),61*,-6
CC(C)C1C(=O)N(Cc2cn(CCC3OCCCO3)nn2)CCS(=O)(=O)N1Cc1ccc(-c2ccc(F)nc2)cc1 (centres undefined),42,-1
CC(=O)Nc1ccc(S(=O)(=O)Nc2ccc(S(=O)(=O)Nc3ccccc3)cc2)cc1,4,4
N#CSC(C#N)Cc1ccccc1 (centres undefined),42,-7
CCCN1C(=O)/C(=C\c2nc3ccccc3c(=O)n2CC)c2ccccc21,12,-2
Cc1ccccc1C1C(C#N)=C(N)OC2=C1C(=O)CCC2 (centres undefined),-8,-1
CCCNC(=O)c1ccc(-c2cccs2)nc1,-10,4
CC(C)N1C(=O)C(C)(C(=O)NCc2ccc(Br)cc2)Oc2cccnc21 (centres undefined),95*,-7
O=C1C(=O)N2CCCc3cccc1c32,-2,nt
CCOc1cc(CN2CCCC2c2cc(C)no2)ccc1OC(C)C (centres undefined),17,2
CC(C)n1cc2cc(C(=O)N3CCN(Cc4ccccc4F)CC3)sc2c1,60*,3
CCCCN(CC)C(=O)N1CCOCC1,-3,-8
CCn1c(=O)c2c(ncn2Cc2c(F)cccc2F)n(-c2ccc(F)cc2)c1=O,-6,0
COc1cccc(CNc2ccc3c(c2)CCC3)c1,67*,2
Cc1ccccc1-n1[nH]c(C)c(C=Nc2cc([N+](=O)[O-])cc([N+](=O)[O-])c2O)c1=O,53*,-2
CCOc1ccc(Nc2nc(-c3ccc(OC)c(F)c3)cs2)cc1,32,-4
CCCN1C(=O)/C(=C\c2nc3ccccc3c(=O)n2-c2ccc(OC)cc2)c2ccccc21,3,-34
